In PubChem BioAssay (NCATS):
Where “and” joins values, the source holds several entries; their conditions need not be identical. Identical values can stand only once. Some compounds were tested as several samples or in several runs, with calls that do not always agree. Calls of active or inactive are those of the source.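 The calls were made as follows: active = compounds whose dose series gives a full or clear partial fitted curve of increased nuclear translocation; inconclusive = weak partial curve or effect only at the top dose; inactive = no dose-dependent translocation response.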

target: Glucocorticoid receptor (Homo sapiens) (UniProt P04150); assay: GR-GFP Redistribution (AID 450); conditions: U2OS GR-GFP nuclear translocation, laser cytometry, 2 h
Text: NIH Molecular Libraries Screening Centers Network [MLSCN]
NIH Chemical Genomics Center [NCGC]
The glucocorticoid receptor (GR) Redistribution assay (BioImage) enables the visualization of GR cytoplasmic to nuclear translocation by the use of a GR-GFP fusion. GR is normally cytosolic, however ligands such as dexamethasone, cause nuclear translocation where the protein binds to response elements and interacts with various co-factors to modulate transcription. Because both functional agonists and antagonists can induce nuclear translocation, this assay can detect ligands regardless of their effects on gene expression. GR-GFP expressing U20S cells were used here. Dexamethasone was the positive control for translocation and data normalization. Detection of nuclear translocation was performed in 1536-well plates using the Acumen laser scanning plate cytometer (TTP LabTech). Validation of this assay and a detailed protocol have been described.
NCGC Assay Protocol Summary:
GR-GFP U2OS cells were maintained in DMEM with Glutamax and high glucose, 1% v/v penicillin-streptomycin, and 0.5 mg/mL Geneticin. For cell culture, 10% […] fetal bovine serum (FBS) was used (Invitrogen #26140-079). For cell plating 10% dextran, charcoal-stripped FBS (Hyclone SH30068.03) was used. U2OS cells were trypsin treated, suspended in medium, and passed through a 40 um basket filter. The cells were seeded at 600 cells/5 uL/well into clear-bottom black sided 1536-well plates and incubated for approximately 20 hrs, 37degC, 5%, CO2 in a tissue culture incubator. Twenty-three nL of compound was delivered by pin tool and the plates were incubated as above for 2 hrs. The compounds were tested as a 7-point titration ranging from 46 uM to 0.6 nM. The cells were fixed using the Kalypsys Washer/Dispenser station. The fixing protocol involved aspiration of the cell media, addition of 6 uL/well of PBS, aspiration of PBS, addition of 5uL/well of 100% methanol, aspiration of methanol, and addition of 3 uL/well PBS with 1.5 uM propidium iodide (PI). The plates were read by the Acumen Explorer using a 1 x 8 um scan of the whole well area. PI fluorescence triggered the collection of PI and GFP signals. A nuclei population was defined by a 10 to 100 um width and depth filter that eliminated small and large fluorescent particles. Two subpopulations of nuclei were then defined by peak intensity of GFP fluorescence to obtain translocated and untranslocated objects. The number of translocated objects was used for data normalization.
Keywords: NIH Roadmap, MLSCN, MLI, MLSMR, sOGT, qHTS, NCGC
Potency is read from the fitted curve at half-maximal effect.

Sequence of Glucocorticoid receptor (Homo sapiens) (P04150 whole entry, looked up): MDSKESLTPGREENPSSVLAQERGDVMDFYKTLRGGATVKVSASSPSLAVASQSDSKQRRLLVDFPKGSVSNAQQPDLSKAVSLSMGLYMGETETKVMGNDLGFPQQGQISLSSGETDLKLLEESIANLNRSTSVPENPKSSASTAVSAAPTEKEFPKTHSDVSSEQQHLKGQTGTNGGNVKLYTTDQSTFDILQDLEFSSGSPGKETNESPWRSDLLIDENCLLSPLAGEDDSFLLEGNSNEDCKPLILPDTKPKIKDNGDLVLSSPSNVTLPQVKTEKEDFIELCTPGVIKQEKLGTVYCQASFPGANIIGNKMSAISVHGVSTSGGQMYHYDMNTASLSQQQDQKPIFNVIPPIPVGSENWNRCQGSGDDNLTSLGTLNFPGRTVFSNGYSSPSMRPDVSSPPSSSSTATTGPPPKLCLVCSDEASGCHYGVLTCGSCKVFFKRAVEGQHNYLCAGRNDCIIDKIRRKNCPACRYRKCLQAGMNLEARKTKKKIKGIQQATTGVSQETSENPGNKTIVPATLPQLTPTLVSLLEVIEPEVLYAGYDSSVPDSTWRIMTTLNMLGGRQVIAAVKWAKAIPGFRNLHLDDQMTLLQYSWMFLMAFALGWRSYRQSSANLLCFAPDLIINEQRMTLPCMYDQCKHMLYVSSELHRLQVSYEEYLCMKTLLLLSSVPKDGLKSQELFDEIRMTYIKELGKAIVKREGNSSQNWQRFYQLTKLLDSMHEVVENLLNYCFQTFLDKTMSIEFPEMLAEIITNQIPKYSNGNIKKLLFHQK

| SMILES | Potency |
| --- | --- |
| OC[C@@H](O)CN1CCN(c2ccccc2)CC1 | > 20.6 µM (inactive) |
| COc1cc2ccc(=O)oc2c(O)c1O | > 46 µM (inactive) |
| CO[C@]1(NC(=O)C2SC(=C(C(N)=O)C(=O)O)S2)C(=O)N2C(C(=O)O)=C(CSc3nnnn3C)CS[C@H]21 (stereo not given in full) | > 20.6 µM (inactive) |
| C#C[C@]1(O)CC[C@@H]2[C@H]3CCC4=CCCC[C@@H]4[C@@H]3CC[C@@]21C | > 20.6 µM (inactive) |
| O=C1O[C@@H]([C@@H](O)CO)[C@@H](O)[C@H]1O | > 20.6 µM (inactive) |
| C[C@@H]1CCc2cc(F)cc3c(=O)c(C(=O)O)cn1c23 | > 20.6 µM (inactive) |
| c1ccc2c3c([nH]c2c1)[C@@H]1[C@H]2CC[C@H]([C@H]4CCCN[C@H]42)N1CC3 | > 20.6 µM (inactive) |
| O=c1cc(-c2ccc(O)cc2)oc2c([C@H]3O[C@@H](CO)[C@@H](O)[C@@H](O)[C@@H]3O)c(O)cc(O)c12 | > 20.6 µM (inactive) |
| CNCCC=C1c2ccccc2C=Cc2ccccc21 | > 20.6 µM (inactive) |
| CO[C@H]1[C@H](O[C@H]2O[C@@H](C)[C@@H](O[C@@H]3C[C@](C)(O)[C@H](OC(=O)CC(C)C)[C@H](C)O3)[C@@H](N(C)C)[C@@H]2O)[C@@H](CC=O)C[C@@H](C)[C@@H](O)/C=C\C=C/C[C@@H](C)OC(=O)C[C@H]1OC(C)=O | > 20.6 µM (inactive) |
| C[N+]1(C)CCC[C@H]1C(=O)[O-] | > 20.6 µM (inactive) |
| C[C@@H]1C(=O)O[C@@H]2C[C@]34[C@H]5C[C@@H](C(C)(C)C)[C@@]36[C@@H](OC(=O)[C@@H]6O)O[C@@]4(C(=O)O5)[C@@]12O | > 20.6 µM (inactive) |
| C=C1CC23C[C@H]4[C@@H]5[C@@]6(C)C[C@H](OC(=O)c7ccccc7)[C@@H](OC(C)=O)[C@]57[C@@H]2[C@@H](OC(C)=O)[C@H]1[C@@H](O)[C@H]3[C@H]7N4C6 | > 20.6 µM (inactive) |
| NCC[C@H](O)C(=O)N[C@H]1C[C@@H](N)[C@@H](O[C@H]2O[C@@H](CN)[C@@H](O)[C@@H](O)[C@@H]2O)[C@@H](O)[C@@H]1O[C@H]1O[C@@H](CO)[C@@H](O)[C@@H](N)[C@@H]1O | > 20.6 µM (inactive) |
| CC(=O)N(C[C@@H](C)C(=O)O)c1c(I)cc(I)c(N)c1I | > 20.6 µM (inactive) |
| CCOC(=O)Oc1c(OC)cc(C(=O)O[C@H]2C[C@H]3CN4CCc5c([nH]c6cc(OC)ccc56)[C@@H]4C[C@H]3[C@@H](C(=O)OC)[C@@H]2OC)cc1OC | > 20.6 µM (inactive) |
| CO[C@@H]1CC[C@@]2(C)[C@@H](CC[C@@]3(C)[C@H]2CC=C2[C@H]4CC(C)(C)[C@H](O)[C@@H](OC(C)=O)[C@]4(CO)[C@H](O)C[C@]23C)[C@@]1(C)CO (tested in a mixture with another compound) | > 20.6 µM (inactive) |
| O[C@@](CCN1CCCCC1)(c1ccccc1)[C@@H]1C[C@H]2C=C[C@@H]1C2 | > 20.6 µM (inactive) |
| CC[C@H](C)C(=O)O[C@@H]1C[C@H](C)C=C2C=C[C@H](C)[C@@H](CC[C@H]3C[C@@H](O)CC(=O)O3)[C@H]21 | > 20.6 µM (inactive) |
| Nc1ncnc2c1ncn2[C@@H]1O[C@H](COP(=O)(O)O)[C@@H](O)[C@@H]1O | > 20.6 µM (inactive) |

| SMILES | Potency |
| --- | --- |
| CC(=O)/C(C)=N\O | 7.38 µM (active) and > 46 µM (inactive) |
| C[C@@H](CNC1CCCCC1)OC(=O)c1ccccc1 | > 20.6 µM (inactive) |
| NC(=O)N/N=C\c1ccc([N+](=O)[O-])o1 | > 20.6 µM (inactive) |
| CCC(=O)O[C@@H]1[C@H](C)O[C@H](O[C@H]2[C@@H](N(C)C)[C@H](O)[C@@H](O[C@@H]3[C@@H](CC=O)C[C@@H](C)[C@@H](O)/C=C\C=C/C[C@@H](C)OC(=O)C[C@@H](OC(=O)CC)[C@H]3OC)O[C@H]2C)C[C@]1(C)O | > 20.6 µM (inactive) |
| FC(F)(F)c1ccccc1-c1ccc2ncnc(NC3CCNCC3)c2c1 | > 46 µM (inactive) |
| CC(=O)c1cc2ccccc2oc1=O | > 20.6 µM (inactive) |
| O=C(O)[C@@H]1CCCN1 | > 46 µM (inactive) |
| COc1cc2cc3c4cc(OC)c(OC)cc4cc[n+]3c(C)c2cc1OC | > 20.6 µM (inactive) |
| COc1ccc(CNc2ncncc2-c2ccccc2CN(C)C)c(OC)c1 | > 46 µM (inactive) |
| CCOC(=O)[C@H](CCc1ccccc1)N[C@@H](C)C(=O)N1[C@H](C(=O)O)C[C@H]2CCC[C@@H]21 | > 20.6 µM (inactive) |
| Cc1onc(-c2c(Cl)cccc2Cl)c1C(=O)N[C@H]1C(=O)N2[C@H]1SC(C)(C)[C@H]2C(=O)O | > 20.6 µM (inactive) |
| Nc1ccccc1S(N)(=O)=O | > 20.6 µM (inactive) |
| CCC(=O)O[C@@]1(C(=O)CCl)[C@@H](C)C[C@@H]2[C@H]3CCC4=CC(=O)C=C[C@@]4(C)[C@]3(F)[C@@H](O)C[C@@]21C | 0.000621 µM (active) |
| COc1ccc(OC)c([C@H](O)CNC(=O)CN)c1 | > 20.6 µM (inactive) |
| O=c1[nH]c(=O)n([C@@H]2C[C@H](O)[C@H](CO)O2)cc1C(F)(F)F | > 20.6 µM (inactive) |
| C[N+](C)(CCCOc1ccccc1)c1ccccc1 | > 20.6 µM (inactive) |
| O[C@@](CCN1CCCC1)(c1ccccc1)C1CCCCC1 | > 20.6 µM (inactive) |
| CC(=O)OCC(=O)[C@@]12OC(C)(C)O[C@@H]1C[C@H]1[C@H]3C[C@H](F)C4=CC(=O)C=C[C@@]4(C)[C@]3(F)[C@H](O)C[C@@]12C | 0.00175 µM (active) |
| O=C(/C=C\c1ccc(O)c(O)c1)O[C@@H]1C[C@](O)(C(=O)O)C[C@@H](O)[C@@H]1O | > 20.6 µM (inactive) |
| Cc1ccc2c(c1)c1c3n2CCN[C@H]3CCC1 | > 20.6 µM (inactive) and > 46 µM (inactive) |
